Laboratory results taken from ChEMBL document CHEMBL3988442, “University of Dundee, Small-Polar-MMV Screening Library” (2021).
Hit rate of the full screen: of about 69,000 compounds, about 1,000 (1.4%) showed an effect of 50% or more. This is one part of a sample in which strong results are shown more often than they occur.

Test system: Leishmania donovani
Assay: Leishmania intramacrophage assay
Format: functional, organism-based
Set-up: scale not given: in the data most compounds retested in dose-response had high values

## COc1ccccc1-c1ccccc1CC1(C(=O)O)CCNCC1
30.3 µM, […]
  Percent Effect: -31.14%

## COCCN(CC1CC1)c1nc(CCN)nc2ccccc12
30.3 µM, […]
  Percent Effect: 14.22%

## CCOCC1CN(C(=O)c2cscn2)Cc2cn(C)nc21.O=C(O)C(F)(F)F (stereo unspecified)
30.3 µM, […]
  Percent Effect: -0.7565%

## COC(=O)N1CCCC(C(=O)Nc2nc(C)c(SC)s2)C1 (stereo unspecified)
30.3 µM, […]
  Percent Effect: 9.664%

## CCC(C)Oc1ccc(CNCCc2c[nH]cn2)cc1Cl (stereo unspecified)
30.3 µM, […]
  Percent Effect: 99.79%

## N#Cc1c(Cl)nsc1NCC1(c2ccccc2)CCC1
30.3 µM, […]
  Percent Effect: 91.2%

## O=C(Nc1cccc(N2CCN(CC3CC3)CC2)c1)C1CCCO1 (stereo unspecified)
30.3 µM, […]
  Percent Effect: 25.21%

## CN(CCC#N)C(=O)CN1CCCN(Cc2noc(C3CC3)n2)CC1
30.3 µM, […]
  Percent Effect: 25.2%

## COc1ccc(C2CCCN2C(=O)c2ccc(=O)n(C)c2)cc1OC (stereo unspecified)
30.3 µM, […]
  Percent Effect: -9.758%

## Cc1nc(NCCSc2ccccn2)c2c(C)noc2n1
30.3 µM, […]
  Percent Effect: 23.02%

## COc1ccc(C)cc1Nc1nc2c(C)nn(C)c2c(=O)n1C
30.3 µM, […]
  Percent Effect: 54.75%

## CC(C)OCCC(=O)NS(=O)(=O)N1CCOc2ccccc21
30.3 µM, […]
  Percent Effect: -11.14%

## CCC(=O)c1ccc(Br)cc1NN1c2cc(Br)ccc2C(=O)C1(C)OC (stereo unspecified)
30.3 µM, […]
  Percent Effect: 24.9%

## O=C(NC1CC1)C1CCc2nnc(-c3cccc(C(F)(F)F)c3)n21 (stereo unspecified)
30.3 µM, […]
  Percent Effect: 10.31%

## O=C(NC1CC1)c1ccn(COc2c(Cl)cccc2Cl)n1
30.3 µM, […]
  Percent Effect: 26.41%

## CC(C)C1CN(C(=O)c2ccccc2)CCS1 (stereo unspecified)
30.3 µM, […]
  Percent Effect: -6.451%

## Cc1ccc([C@]2(O)CC[C@H]3CN(Cc4cccc(Cl)c4Cl)C[C@H]32)nc1.O=C(O)CC(O)(CC(=O)O)C(=O)O
30 µM, 30.03 µM
  Percent Effect: 12.17%

## Cc1ccc([C@]2(O)CC[C@H]3CN(Cc4cc(C)c(O)c(C)c4)C[C@H]32)nc1.O=C(O)CC(O)(CC(=O)O)C(=O)O
30 µM, 30.03 µM
  Percent Effect: 50.06%

## Cc1cc(-c2cnc(N3CCSCC3)nc2C(C)C)on1
30.3 µM, […]
  Percent Effect: -38.52%

## Cn1cnc2c1CCN(CC(=O)N(Cc1ccsc1)C1CC1)C2
30.3 µM, […]
  Percent Effect: 1.808%

## CC1(C)CC(=O)c2cnc3nc(N4CCCCC4)nc(O)c3c2C1
30.3 µM, […]
  Percent Effect: 10.62%

## Cc1cccc(CS(=O)(=O)Cc2ccn(C)c(=O)c2)c1
30.3 µM, […]
  Percent Effect: 18.93%

## O=C(c1cc2c([nH]c1=O)CCC2)N1CCCCCC1c1ccncc1 (stereo unspecified)
30.3 µM, […]
  Percent Effect: 26.35%

## CCN(CC)c1nc(Nc2cccc(C(=O)O)c2)nc2ccccc12
30.3 µM, […]
  Percent Effect: 3.255%

## CC(O)c1cccc(Nc2nc(NCCO)c3ccccc3n2)c1 (stereo unspecified)
30.3 µM, […]
  Percent Effect: 37.25%

## CCN(CC)c1nc(Nc2cccc(C(C)O)c2)nc2ccccc12 (stereo unspecified)
30.3 µM, […]
  Percent Effect: 66.27%

## CCn1ncc(S(=O)(=O)N[C@@H]2CCC[C@@H](n3ccnc3)[C@@H]2O)c1C
30.3 µM, […]
  Percent Effect: 16.74%

## NCCC(=O)N1CCC2(CC1)CN(C(=O)c1ccc(Cl)cc1)CCO2
30.3 µM, […]
  Percent Effect: 0.3697%

## Cc1ccc(C(=O)N2CCC3(CCCC3)CC2)c(=O)[nH]1
30.3 µM, […]
  Percent Effect: 27.16%

## Cc1ccc(C(=O)N2CCOC3(CCCC3)C2)c(=O)[nH]1
30.3 µM, […]
  Percent Effect: 4.345%

## Cc1ccc(C(=O)N2CCC(Oc3ccc(C)c(C)c3)CC2)c(=O)[nH]1
30 µM
  Percent Effect: 57.43%

## Cc1ccc(C(=O)N2CCC(Oc3ccccc3)CC2)c(=O)[nH]1
30 µM
  Percent Effect: 12.56%

## Cc1ccc(C(=O)N2CCC3(CCCCC3)C2)c(=O)[nH]1
30.3 µM, […]
  Percent Effect: 56.07%

## COc1ccc(OC2CCN(C(=O)c3ccc(C)[nH]c3=O)CC2)cc1
30 µM
  Percent Effect: 26.55%

## COCCCC(=O)N1CCC(Nc2cccnn2)CC1
30 µM
  Percent Effect: -18.1%

## CNC(=O)[C@H]1CC[C@@H]2[C@@H](CCN2CCOCc2ccccc2)O1.O=C(O)C(F)(F)F
30.3 µM, […]
  Percent Effect: 45.25%

## Cc1cc(NC2CCc3nc(C(C)C)nn3C2)n2ncnc2n1 (stereo unspecified)
30.3 µM, […]
  Percent Effect: -19.33%

## CC[C@@H](C)[C@H](NC(=O)Cn1ccc2c(Cl)cccc21)C(=O)O
30.3 µM, […]
  Percent Effect: 7.093%

## CCc1nnc(C(C)N(C)Cc2c(C)nn(-c3ccccc3)c2C)o1 (stereo unspecified)
30.3 µM, […]
  Percent Effect: 21.58%

## Cc1nnc(C(C)N(C)Cc2c(C)nn(-c3ccccc3)c2C)o1 (stereo unspecified)
30.3 µM, […]
  Percent Effect: 15.94%

## Cc1nnc(C(C)N(C)Cc2c(C)nn(-c3ccccc3C)c2C)o1 (stereo unspecified)
30.3 µM, […]
  Percent Effect: 60.72%

## O=C(NCC1(O)CCC1)c1cccc(-n2cccn2)c1
30.3 µM, […]
  Percent Effect: 0.6562%

## O=C(CSC1=NS(=O)(=O)c2cc(F)ccc2N1)Nc1ccc(Cl)cc1
30.3 µM, […]
  Percent Effect: 3.738%

## O=S1(=O)N=C(SCc2ccc(Cl)cc2)Nc2ccc(F)cc21
30 µM, 30.03 µM
  Percent Effect: 63.48%

## O=C(CSC1=NS(=O)(=O)c2cc(F)ccc2N1)c1ccc(Cl)cc1
30 µM, 30.03 µM
  Percent Effect: 37.27%

## CC(C)(C)c1cn(CC2CCCN(c3cnc4ccccc4n3)C2)nn1 (stereo unspecified)
30.3 µM, […]
  Percent Effect: 23.01%

## CCOC(=O)CN1CCC2(CC1)CC(=O)c1ccc3ccccc3c1O2
30.3 µM, […]
  Percent Effect: 52.56%

## NC(=O)CN1CCC2(CC1)CC(=O)c1ccc3ccccc3c1O2
30.3 µM, […]
  Percent Effect: 11.62%

## CN(C)C(=O)CN1CCC2(CC1)CC(=O)c1ccc3ccccc3c1O2
30.3 µM, […]
  Percent Effect: 36.93%

## Cc1nc(NC(=O)C2(C)CN(C)CCO2)sc1C.Cl (stereo unspecified)
30.3 µM, […]
  Percent Effect: 1.58%

## Cc1nc(Nc2ncc(C)s2)cc(C2CCCN2)n1.Cl (stereo unspecified)
30.3 µM, […]
  Percent Effect: 56.27%

## Cc1nc(Nc2nnc(C)s2)cc(C2CCCN2)n1.Cl (stereo unspecified)
30.3 µM, […]
  Percent Effect: -1.301%

## Cc1nc(Nc2nccs2)cc(C2CCCN2)n1.Cl (stereo unspecified)
30.3 µM, […]
  Percent Effect: 34.17%

## COc1cc(/C=C/c2ncc(C(=O)O)s2)cc(Cl)c1OC
30 µM
  Percent Effect: -16.83%

## CCOc1c(Cl)cc(/C=C/c2ncc(C(=O)O)s2)cc1OC
30 µM
  Percent Effect: 26.63%

## COc1cc(/C=C/c2ncc(C(=O)O)s2)cc(Cl)c1O
30 µM, 30.03 µM
  Percent Effect: 50.87%

## O=C1CNc2ncnc(Nc3cccc(Cn4cccn4)c3)c2N1
30.3 µM, […]
  Percent Effect: 32.36%

## O=C(Nc1ccccc1OCCc1ccccn1)N1CCOCC1
30.3 µM, […]
  Percent Effect: 51.44%

## O=C(Nc1ccccc1OCCc1ccccn1)N1CC[C@@H](O)C1
30.3 µM, […]
  Percent Effect: -41.47%

## O=C(Nc1ccccc1OCCc1ccccn1)N1CCOCC(O)C1 (stereo unspecified)
30.3 µM, […]
  Percent Effect: 34.91%

## O=C(O)C(F)(F)F.O=C1CC2(CCN(CC3CCOC3)CC2)c2ccccc2N1CC1CC1 (stereo unspecified)
30.3 µM, […]
  Percent Effect: 8.748%

## CC(C)CN1C(=O)C2(CCN(Cc3ccoc3)C2)c2ccccc21.O=C(O)C(F)(F)F (stereo unspecified)
30.3 µM, […]
  Percent Effect: -1.91%

## O=C(O)C(F)(F)F.O=C(O)C(F)(F)F.OCCN1CC2(CCN(CC3CC3)CC2)c2ccccc21
30.3 µM, […]
  Percent Effect: 75.39%

## CC(C)CN1C(=O)C2(CCN(Cc3cccs3)C2)c2ccccc21.O=C(O)C(F)(F)F (stereo unspecified)
30.3 µM, […]
  Percent Effect: 1.991%

## CC(C)CN1C(=O)C2(CCN(CC3CCOCC3)C2)c2ccccc21.O=C(O)C(F)(F)F (stereo unspecified)
30.3 µM, […]
  Percent Effect: 64.12%

## O=C(O)C(F)(F)F.c1cnc(N2CCC3(CC2)CN(CC2CC2)c2ccccc23)nc1
30 µM, 30.03 µM
  Percent Effect: 24.73%

## OC1(CN2CCCC2)COCCN(c2nccs2)C1 (stereo unspecified)
30.3 µM, […]
  Percent Effect: -9.416%

## COCC1CN(S(=O)(=O)N(C)C)Cc2cnn(CC3CCCC3)c21.O=C(O)C(F)(F)F (stereo unspecified)
30.3 µM, […]
  Percent Effect: -10.54%

## Cc1ccc(F)c(NC(=O)CCC(=O)N(C)Cc2cc(C3CC3)[nH]n2)c1
30.3 µM, […]
  Percent Effect: 5.303%

## COc1ccccc1CC(=O)NC(CC(=O)O)c1ccc(C)cc1 (stereo unspecified)
30.3 µM, […]
  Percent Effect: -0.7929%

## COc1ccccc1Oc1ncccc1CNC(=O)CN1CCCC1=O
30.3 µM, […]
  Percent Effect: 15.35%

## Cc1cc(NC(=O)NCc2cccnc2OC(C)C)no1
30.3 µM, […]
  Percent Effect: 23.81%

## O=C(O)C(F)(F)F.O=C(O)C(F)(F)F.c1ccc(CN2CCc3nnc(CN4CCCCC4)n3CC2)nc1
30 µM, 30.03 µM
  Percent Effect: -31.83%

## CNc1cc(C)nc(N2C[C@H](NC(=O)C3CCOCC3)[C@@H](C3CC3)C2)n1
30.3 µM, […]
  Percent Effect: -19.84%

## Cc1cc(C)nc(N2CCC(OCCN3CCCCC3)C2)n1 (stereo unspecified)
30.3 µM, […]
  Percent Effect: -14.11%

## CC(C)Oc1cc(N2C[C@H](C3CC3)[C@@H](N)C2)nc(N)n1
30.3 µM, […]
  Percent Effect: 15.53%

## CCc1cc(N2C[C@H](C3CC3)[C@@H](N)C2)nc(N2CCCC2)n1
30.3 µM, […]
  Percent Effect: 72.46%

## N[C@H]1CN(Cc2cnc(N3CCCC3)nc2)C[C@@H]1C1CC1
30.3 µM, […]
  Percent Effect: 17.06%

## CNc1cc(C)nc(N2C[C@@H](C(=O)O)[C@H](C3CC3)C2)n1
30.3 µM, […]
  Percent Effect: 1.34%

## CNc1cc(C)nc(N2C[C@H](C3CC3)[C@@H](N)C2)n1
30.3 µM, […]
  Percent Effect: 66.39%

## CCc1cc(N2C[C@H](C3CC3)[C@@H](N)C2)nc(N2CCOCC2)n1
30.3 µM, […]
  Percent Effect: 29.17%

## Cc1cc(N2C[C@H](C3CC3)[C@@H](N)C2)nc(N2CCCCC2)n1
30.3 µM, […]
  Percent Effect: 55.81%

## Nc1cc2c(nn1)CCN(C(=O)c1ccc(-c3ccco3)[nH]c1=O)C2
30.3 µM, […]
  Percent Effect: 9.211%

## O=c1cc(C2CCNCC2)nc(CCCc2ccccc2)[nH]1
30.3 µM, […]
  Percent Effect: 27.29%

## Cc1cc(NC(=O)CN2CCn3c(nnc3C(C)C)C2)n(C)n1
30 µM
  Percent Effect: -15.63%

## Cc1nsc(N2CCCN(C(=O)NCc3cc(C)on3)CC2)n1
30.3 µM, […]
  Percent Effect: 8.411%

## CN(CCNc1ncc2c(n1)CCN2c1ccccc1)S(C)(=O)=O
30.3 µM, […]
  Percent Effect: 14.06%

## Cc1cnn(CCC(=O)N2CCCC(c3cc(C(N)=O)[nH]n3)C2)c1 (stereo unspecified)
30 µM, 30.03 µM
  Percent Effect: 2.466%

## COc1ccccc1CC(=O)N1CCC(OCc2cccnc2)CC1
30.3 µM, […]
  Percent Effect: 5.945%

## Cc1ccccc1SC1CCN(C(=O)CCCS(N)(=O)=O)CC1
30.3 µM, […]
  Percent Effect: 28.86%

## Cc1ccccc1SC1CCN(C(=O)[C@@H]2C[C@@H](N)CN2)CC1
30.3 µM, […]
  Percent Effect: 56.56%

## CN1C[C@@H](N)C[C@H]1C(=O)N1CCC(Cc2ccc(F)cc2)CC1
30.3 µM, […]
  Percent Effect: 8.715%

## Cc1ccccc1SC1CCN(C(=O)[C@H]2[C@@H]3CNC[C@@H]32)CC1
30.3 µM, […]
  Percent Effect: 68.53%

## Cc1ccccc1SC1CCN(C(=O)C2CNCC(=O)N2)CC1 (stereo unspecified)
30.3 µM, […]
  Percent Effect: 24.39%

## Cc1ccccc1SC1CCN(C(=O)C2CNC(=O)N2)CC1 (stereo unspecified)
30.3 µM, […]
  Percent Effect: -12.93%

## Cc1nc[nH]c1C(=O)N1CC[C@@H](NC(=O)c2ccccn2)[C@H](O)C1
30.3 µM, […]
  Percent Effect: 11.08%
